This is an account of results in ChEMBL document CHEMBL3988442, “University of Dundee, Small-Polar-MMV Screening Library” (2021).

In this assay the target is T1, Methionyl-tRNA synthetase, putative (Leishmania donovani (strain BPK282A1)) (UniProt E9BF75).
T1 sequence (whole entry): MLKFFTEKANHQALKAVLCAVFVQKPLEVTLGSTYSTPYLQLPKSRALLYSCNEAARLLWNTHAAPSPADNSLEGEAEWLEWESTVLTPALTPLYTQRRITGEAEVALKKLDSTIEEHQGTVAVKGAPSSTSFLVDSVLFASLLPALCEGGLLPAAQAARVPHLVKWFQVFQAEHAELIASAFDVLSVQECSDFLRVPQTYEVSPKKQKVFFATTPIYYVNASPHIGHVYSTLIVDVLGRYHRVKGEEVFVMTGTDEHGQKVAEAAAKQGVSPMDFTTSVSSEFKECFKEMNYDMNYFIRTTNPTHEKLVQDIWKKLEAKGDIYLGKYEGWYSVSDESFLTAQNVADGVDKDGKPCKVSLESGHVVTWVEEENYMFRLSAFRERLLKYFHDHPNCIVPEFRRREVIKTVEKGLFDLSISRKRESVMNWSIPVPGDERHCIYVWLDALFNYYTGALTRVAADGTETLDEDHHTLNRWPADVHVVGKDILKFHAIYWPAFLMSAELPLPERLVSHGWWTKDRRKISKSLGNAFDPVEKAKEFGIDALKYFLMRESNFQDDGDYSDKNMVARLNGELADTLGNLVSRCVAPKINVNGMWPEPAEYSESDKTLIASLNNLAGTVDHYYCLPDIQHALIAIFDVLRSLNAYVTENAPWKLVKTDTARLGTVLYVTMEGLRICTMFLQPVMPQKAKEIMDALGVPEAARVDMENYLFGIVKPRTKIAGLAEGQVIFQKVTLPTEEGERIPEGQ
As to the kind of experiment: Leishmania donovani Methionine tRNA synthetase (LdMetRS):v7. Dose response assay. The format is functional. Further details: conc 80 nM, time 150 minutes.

With `c1ccc(CN2CCC(CCNc3ncnc4c3CCNCC4)C2)cc1` (centres undefined), the PXC50 came out at 4.15 (BOTTOM 0.940952942, HILLSLOPE 0.875315482, MAX_EFFECT 60.13864818, TOP 100.0); 4.12 (BOTTOM 1.061688445, HILLSLOPE 1.57945515, MAX_EFFECT 59.73154362, TOP 100.0); 4.17 (BOTTOM -6.676814726, HILLSLOPE 1.817914846, MAX_EFFECT 63.88888889, TOP 100.0).
For the compound `Cc1nc(C)n(CC2CCCN2Cc2nc(C)c3ccccc3n2)n1` (centres undefined), the PXC50 by setting is: (BOTTOM 0.925302431, HILLSLOPE 1.017320837, MAX_EFFECT 67.36111111, TOP 99.90284223) 4.31; (BOTTOM 1.588399375, HILLSLOPE 1.270951942, MAX_EFFECT 69.49740035, TOP 100.0) 4.3; (BOTTOM 6.646518839, HILLSLOPE 0.950758055, MAX_EFFECT 62.41610738, TOP 100.0) 4.2.
For `OCCNc1nc(Nc2cccc(C(F)(F)F)c2)nc2ccsc12`, the PXC50 was less than 4 (MAX_EFFECT 27.65957447), less than 4 (MAX_EFFECT 37.44493392) and less than 4 (MAX_EFFECT 44.00826446).
Regarding `Cn1ncc2c(NCCO)nc(NCCN3CCOCC3)nc21`, the PXC50 runs as follows: (MAX_EFFECT 4.109589041) less than 4; (MAX_EFFECT 10.0) less than 4; (MAX_EFFECT 11.56069364) less than 4.
For the compound `CNc1cc(-c2cccc(CN)c2)c2cc[nH]c2n1`, the PXC50 runs as follows: (BOTTOM 0.988395417, HILLSLOPE 1.522848712, MAX_EFFECT 89.26174497, TOP 100.0) 4.55; (BOTTOM -0.303339397, HILLSLOPE 1.457263574, MAX_EFFECT 90.27777778, TOP 100.0) 4.5; (BOTTOM -1.705392775, HILLSLOPE 1.008817214, MAX_EFFECT 54.59272097, TOP 100.0) 4.07.
On to `Cc1noc(CCNc2nc(Nc3ccc(F)c(F)c3)nc3c2cnn3C)n1`, for which the PXC50 reads like this: (BOTTOM 2.244251311, HILLSLOPE 1.0049242, MAX_EFFECT 73.69439072, TOP 84.09605428) 4.84; (BOTTOM 5.127321336, HILLSLOPE 1.112866852, MAX_EFFECT 63.09012876, TOP 72.94792798) 4.77; (BOTTOM 6.005431852, HILLSLOPE 0.908019528, MAX_EFFECT 65.55819477, TOP 83.02457631) 4.61.
For the compound `Cn1ncc2c(NCCn3cccn3)nc(Nc3ccc(F)c(F)c3)nc21`, the PXC50 is, setting by setting: (MAX_EFFECT 33.72921615) less than 4; (MAX_EFFECT 37.33905579) less than 4; (MAX_EFFECT 41.9729207) less than 4.
Take `CC(C)CCNc1nnc(C(C)C)s1`: the PXC50 reads like this: (MAX_EFFECT 4.081632653) less than 4; (MAX_EFFECT 6.479859895) less than 4; (MAX_EFFECT 7.971014493) less than 4.
On to `CN(CCN)c1nc(Nc2ccc(F)c(F)c2)nc2c1cnn2C`, for which the PXC50 stood at 4.41 (BOTTOM 2.133170856, HILLSLOPE 1.093077372, MAX_EFFECT 77.62557078, TOP 100.0); 4.36 (BOTTOM 3.57857286, HILLSLOPE 1.096477566, MAX_EFFECT 74.90566038, TOP 102.700119); 4.54 (BOTTOM 5.354463627, HILLSLOPE 0.967320352, MAX_EFFECT 79.31688805, TOP 100.0).
As for `c1ccc(CNc2ncc(CN3CCCN4CCC[C@H]4C3)cn2)cc1`, the PXC50 by setting is: (BOTTOM -0.610075864, HILLSLOPE 1.031656218, MAX_EFFECT 61.9047619, TOP 100.0) 4.18; (BOTTOM -1.183822823, HILLSLOPE 1.053099151, MAX_EFFECT 65.67425569, TOP 100.0) 4.24; (MAX_EFFECT 60.86956522) less than 4.
Regarding `Cc1cc(C)n(CCCn2cncc2-c2ccc3c(c2)CC(C)N3C)n1` (centres undefined), the PXC50 (BOTTOM 4.401789899, HILLSLOPE 1.374668367, MAX_EFFECT 53.02013423, TOP 100.0) came out at 4.02; the PXC50 (BOTTOM 5.049738187, HILLSLOPE 0.795238386, MAX_EFFECT 63.88888889, TOP 100.0) came out at 4.3; the PXC50 (BOTTOM 6.889933183, HILLSLOPE 1.019311149, MAX_EFFECT 71.9237435, TOP 100.0) was 4.34; the PXC50 (MAX_EFFECT 6.666666667) was less than 4; the PXC50 (MAX_EFFECT 21.73913043) is less than 4.
Consider `O=C(CCc1n[nH]c2c1CCCC2)N1C[C@@H]2CC[C@H](C1)N(CC1CC1)C2`, for which the PXC50 by setting is: (BOTTOM 12.11622841, HILLSLOPE 1.527540497, MAX_EFFECT 61.47110333, TOP 100.0) 4.08; (BOTTOM -0.508945456, HILLSLOPE 1.017254843, MAX_EFFECT 57.14285714, TOP 100.0) 4.12; (BOTTOM -1.441363941, HILLSLOPE 1.01121357, MAX_EFFECT 60.86956522, TOP 100.0) 4.2.
`Cn1ncc2c(NCCO)nc(NCc3cccnc3)nc21`: the PXC50 (MAX_EFFECT 7.969639469) is less than 4, the PXC50 (MAX_EFFECT 8.113207547) was less than 4 and the PXC50 (MAX_EFFECT 12.78538813) was less than 4.
`CCN(CC)c1ccc2ccc(C(=O)N3CCCCO3)cn12` yielded a PXC50 (BOTTOM -0.620934572, HILLSLOPE 1.091774088, MAX_EFFECT 59.15492958, TOP 100.0) of 4.06; a PXC50 (BOTTOM -3.857934484, HILLSLOPE 1.704145188, MAX_EFFECT 56.25, TOP 100.0) of 4.39; a PXC50 (MAX_EFFECT 43.85964912) of less than 4; a PXC50 (MAX_EFFECT 47.96296296) of less than 4.
With `O=C1NCC(c2ccc(F)cc2)Cc2[nH]c(CCN3CCCC3)nc21` (centres undefined), the PXC50 came out at 4.15 (BOTTOM 0.586623965, HILLSLOPE 0.960788857, MAX_EFFECT 61.0738255, TOP 100.0); 4.21 (BOTTOM 2.860481636, HILLSLOPE 1.198642369, MAX_EFFECT 65.27777778, TOP 100.0); 4.18 (BOTTOM -5.455719139, HILLSLOPE 0.971400426, MAX_EFFECT 59.44540728, TOP 100.0).
With `Cn1ncc2c(NCCN)nc(Nc3ccc(F)c(F)c3)nc21`, the PXC50 by setting is: (BOTTOM 0.911965316, HILLSLOPE 1.032464682, MAX_EFFECT 89.9543379, TOP 102.6852722) 4.79; (BOTTOM 7.300924011, HILLSLOPE 0.949344895, MAX_EFFECT 92.59962049, TOP 105.5838005) 4.84; (BOTTOM 8.334888852, HILLSLOPE 1.031126137, MAX_EFFECT 87.73584906, TOP 103.8891038) 4.68.
As for `OCCNc1nc(Nc2cccc(Cl)c2)nc2ccsc12`, the PXC50 reads like this: (BOTTOM 1.378134297, HILLSLOPE 1.322835543, MAX_EFFECT 77.47933884, TOP 79.16655544) 5.15; (BOTTOM 6.064283009, HILLSLOPE 1.027674538, MAX_EFFECT 79.88394584, TOP 88.71842546) 4.91; (BOTTOM -3.793761971, HILLSLOPE 0.936804969, MAX_EFFECT 83.25991189, TOP 91.73851926) 5.08.
